DRD3 antagonist – qHTS of D3 Dopamine Receptor Antagonist: qHTS; D3R cells, DiscoveRx beta-arrestin luminescence, antagonist mode; active compounds read low; max response, negative = inhibition, %; 360,000 tested, 2.5% active; AID 652054, 2013; in the data active = max response below about -50%; inconclusive = no clear call, values can overlap the other calls; also: % is scaled to controls: 0 for no effect and ±100 for the full control effect
Target sequence (P35462 whole entry, looked up): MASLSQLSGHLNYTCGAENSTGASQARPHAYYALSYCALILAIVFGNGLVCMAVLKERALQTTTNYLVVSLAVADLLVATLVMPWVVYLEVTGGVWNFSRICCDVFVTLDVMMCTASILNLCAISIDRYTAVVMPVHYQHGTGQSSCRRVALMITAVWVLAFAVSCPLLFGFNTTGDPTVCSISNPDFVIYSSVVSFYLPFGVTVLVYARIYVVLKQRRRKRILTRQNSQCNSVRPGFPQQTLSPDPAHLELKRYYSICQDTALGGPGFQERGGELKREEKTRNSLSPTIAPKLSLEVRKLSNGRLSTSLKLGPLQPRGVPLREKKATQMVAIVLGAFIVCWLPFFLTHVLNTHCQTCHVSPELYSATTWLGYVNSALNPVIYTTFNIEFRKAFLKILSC
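Cells plated overnight at 1500 cells/well, then exposed to library compounds with dopamine controls for 90 minutes at 37 degrees C. DiscoveRx reagent added for 30–60 minutes at room temperature; luminescence read, quantitative HTS format.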
IL1B secr inh – qHTS for Inhibitors of Inflammasome Signaling: IL-1-beta AlphaLISA Primary Screen | activity change, % at 57.5 µM | 360,000 tested, 4.7% active | THP-1 LPS/ATP IL-1B secretion, AlphaLISA, 16 h; active compounds read low | AID 743279, 2014; in the data active = activity change below about -50%; inconclusive = mostly about -30% to -49%; also: % is scaled to controls: 0 for no effect and ±100 for the full control effect
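THP-1 cells pretreated 1 hr with compounds (up to 57.5 uM final), then stimulated with LPS (250 ng/mL final) plus ATP (1.25 mM final); secreted IL-1B measured by AlphaLISA after 16 hr, decreased signal indicating inhibition.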
D3 ag – qHTS of D3 Dopamine Receptor Agonist: qHTS. D(3) dopamine receptor (Homo sapiens), P35462. D3R DiscoveRx beta-arrestin cells, luminescence, 90 min. max activation, %. 410,000 tested, 0.58% active; in the data active = max activation above about 30%; also: 0% is about no effect
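Cells at 1500/well, incubated overnight, then treated with pinned compounds (dopamine as control) for 90 min at 37 degrees C. DiscoveRx reagent added for 30 - 60 minutes at room temperature; luminescence read.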
ClpP mod – qHTS Assay for Activators of ClpP; ATP-dependent Clp protease proteolytic subunit (Bacillus subtilis (strain 168)), P80244; purified B. subtilis ClpP, FRET peptide cleavage, 20 min; Potency, µM (top dose mostly 57.5 µM), for inactives: at the top dose activity change, negative = active; 340,000 tested, 1.9% active; AID 651965, 2013; active = well fitted falling curve with a large enough effect; inconclusive = small, poorly fitted or top-dose-only effect; inactive = no such curve, though single readings can be large or run the other way; also: potency is read from the fitted curve at half-maximal effect; the source files actives as falling curves though it sought activators and does not explain the sign; nearly all actives have a fitted effect of over 65% in size
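FRET quenching reversal measured ClpP activation: 10 microg/mL B. subtilis ClpP at pH 8 with the FRET-FV decapeptide, read at 430 nm after 320 nm excitation. The 20-min minus 0-min signal was scaled between DMSO/no-enzyme wells and ADEP (5.8 microM final).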
DT40 TDP1 CPT – qHTS for Inhibitors of human tyrosyl-DNA phosphodiesterase 1 (TDP1): qHTS in cells in presence of CPT; AID 686979, 2013; chicken DT40 Tdp1-/-;hTDP1 cells + 20 nM CPT, ATP luminescence, 48 h; 420,000 tested, 12% active; Potency, µM (highest dose often 46.2 µM), for inactives: top-dose activity change, negative = growth inhibition, most hits filed as inhibitors; also: potency is read from the fitted curve at half-maximal effect; % is scaled to controls: 0 for no effect and ±100 for the full control effect; nearly all actives have a fitted effect of over 55% in size
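Cell growth measured by CellTiter-Glo luminescence after a minimum 48 h, 37 C compound exposure with 20 nM CPT in Tdp1-knockout DT40 cells stably expressing hTDP1, seeded 400/well; qHTS titration format.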
TDP1 cell noCPT – qHTS for Inhibitors of human tyrosyl-DNA phosphodiesterase 1 (TDP1): qHTS in cells in absence of CPT; DT40 Tdp1-/- hTDP1 cells, no CPT, ATP luminescence, 48 h; Potency, µM (top dose mostly 46.2 µM), without a hit: at the top dose activity change, negative = growth inhibition, most hits filed as inhibitors; 420,000 tested, 15% active; also: potency is read from the fitted curve at half-maximal effect; % is scaled to controls: 0 for no effect and ±100 for the full control effect; nearly all actives have a fitted effect of over 55% in size
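Growth of hTDP1-complemented DT40 Tdp1-knockout cells is measured by ATP luminescence after at least 48 hr compound exposure at 37 °C, with DMSO substituting for the 20 nM CPT used in the parallel screen.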
* hit, by the source's call; u = inconclusive; x = no result given. Hits are enriched below; roughly 21% of the tested compounds scored in any of these assays. Unless noted, calls follow the shape of the dose curve; as a rule, active = well fitted inhibition curve with a large enough effect; inconclusive = small, poorly fitted or top-dose-only effect; inactive = flat fitted curve, though single readings scatter.

SMILES	DRD3 antagonist	IL1B secr inh	D3 ag	ClpP mod	DT40 TDP1 CPT	TDP1 cell noCPT
COc1ccc(C/C(C)=N\NC(=O)c2cn(C)c3ccccc23)cc1OC	-4	u	-5	-2%	-15%	u
O=C(CN1CCN(CCOCCO)CC1)N1c2ccccc2Sc2ccc(Cl)cc21	-14	-18	8	0%	-26%	u
COC(=O)C1[C@H]2C(=O)N(Cc3cccs3)C[C@]23C=C[C@H]1O3 (some centres undefined)	-7	-8	7	2%	11%	-9%
Cc1cccc(CSc2nncc(=O)[nH]2)c1	4	0	1	-1%	-10%	0%
COc1cc(Cl)c(C)cc1NCC(=O)Nc1cccc(S(=O)(=O)N2CCCC2)c1	-5	4	2	-2%	u	u
Cc1ccc(-n2c(=O)c3ccc(C(=O)NCc4ccco4)cc3n(CC(=O)Nc3ccccc3C(F)(F)F)c2=O)cc1	x	x	-1	-6%	-1%	1%
COc1ccc(CS(=O)(=O)CC(C)(O)c2ccc(Cl)cc2)cc1 (centres undefined)	-5	-14	-8	-2%	-27%	1%
COc1ccccc1C1CCN(C(=O)c2cccc([N+](=O)[O-])c2)CC1	4	x	-2	x	u	16µM*
COc1cc(OC)c(/C=C/c2cc[n+](C)c3ccccc23)c(OC)c1	x	x	x	3%	0.5µM*	0.45µM*
COc1ccc(/C=C2/CCc3ccccc3C2=O)cc1OC	-3	-99*	5	0%	u	u
CC(=O)N1CCc2cc([N+](=O)[O-])ccc21	-9	9	-4	-3%	-15%	-3%
CCOC(=O)c1cc(-c2ccc(OC(F)F)cc2)nc2c1c(=O)[nH]c(=O)n2C	7	14	1	3.5µM*	-21%	-13%
O=C(NCCCN1CCN(c2cccc(Cl)c2)CC1)c1cnn(-c2ccc(F)cc2)c1-n1cccc1	x	x	-8	0%	x	x
COc1cccc(/C=N/NC(N)=S)c1OCc1ccccc1Cl	-22	-14	-5	x	2.9µM*	4.1µM*
O=C(Cn1cnc2c(cnn2-c2ccc(F)cc2)c1=O)N1CCCc2ccccc21	36	-17	3	-2%	-3%	-24%
COc1ccc(C)cc1NC(=O)c1ccc2c(c1)nnn2C1CCCC1	x	x	-1	-2%	u	u
O=C(Nc1cccc(F)c1)c1ccc2c(c1)OCO2	19	-2	-4	0%	u	u
CC(CCc1ccccc1)NC(=O)CCC1CCCC1 (centres undefined)	38	-3	-21	0%	6%	-21%
CCOC(=O)C1CCCN(S(=O)(=O)CCNC(=O)c2cccc(OC)c2)C1 (centres undefined)	-8	-68*	1	x	-37%	-46%
Cc1ccccc1OCC(=O)Nc1ccc(S(=O)(=O)Nc2ccccn2)cc1	-20	0	1	16%	-26%	-24%
CCCC(=O)Nc1nc2c(s1)CC(C(C)(C)C)CC2 (centres undefined)	x	x	7	1%	18µM*	21µM*
CSc1ncc(C(=O)Nc2ccc(C)c(Cl)c2)c(-c2ccccc2)n1	x	x	-4	u	23µM*	u
Cc1cccc(C(=O)N/N=C/c2ccncc2)c1	-27	30	-1	-1%	-3%	4%
COc1cccc(Cn2c(CNS(=O)(=O)c3ccc(F)c(Cl)c3)nc3cccnc32)c1	x	x	-32	-2%	u	10µM*
C[C@]12c3[nH]c4ccccc4c3CCN1C(=O)C(CC(=O)NCc1ccco1)C[C@@H]2C(=O)N1CCCCC1 (some centres undefined)	u	-6	-20	-2%	u	u
